Reference: paper PMC5540273 (PLoS ONE, 2017)

Experiments:
Conditions in all cases: concentration: 1 μM, replicates: in singlicate; n = 1
MST1 = system: T1, MST1
T1 construct: gene STK4

MST2 = system: T2, MST2
T2 construct: gene STK3

MST3 = system: T3, MST3
T3 construct: gene STK24

MST4 = system: MST4
MTOR = system: MTOR
MUSK = system: MUSK
MYLK2 = system: MYLK2
MYLK4 = system: MYLK4
MYLK = system: MYLK
MYO3A = system: MYO3A
MYO3B = system: MYO3B
NDR1 = system: T4, NDR1
T4 construct: gene STK38

NDR2 = system: NDR2
NEK10 = system: NEK10
NEK11 = system: NEK11
NEK1 = system: NEK1
NEK2 = system: NEK2
NEK3 = system: NEK3
NEK4 = system: NEK4
NEK5 = system: NEK5
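Note: KINOMEscan kinase panel screen.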

SMILES | %Inh (MST1) | %Inh (MST2) | %Inh (MST3) | %Inh (MST4) | %Inh (MTOR) | %Inh (MUSK) | %Inh (MYLK2) | %Inh (MYLK4) | %Inh (MYLK) | %Inh (MYO3A) | %Inh (MYO3B) | %Inh (NDR1) | %Inh (NDR2) | %Inh (NEK10) | %Inh (NEK11) | %Inh (NEK1) | %Inh (NEK2) | %Inh (NEK3) | %Inh (NEK4) | %Inh (NEK5)
O=C1Cc2cc(Nc3nc(NCc4cccc(S(=O)(=O)C(F)(F)F)c4)ncc3C(F)(F)F)ccc2N1 | 14% | 27% | 0% | 1% | 29% | 0% | 0% | 8% | 2% | 0% | 0% | 9% | 0% | 36% | 0% | 10% | 9% | 12% | 5% | 14%
Cl.Oc1cccc(Nc2ccnc3cc(-c4ccncc4)ccc23)c1 [GW494601] | 0% | 0% | 13% | 0% | 4% | 0% | 24% | 0% | 95.9% | 40% | 0% | 24% | 37% | 0% | 49% | 0% | 0% | 1% | 0% | 0%
Cc1cccc(-c2nc(-c3ccc(S(C)(=O)=O)cc3)sc2-c2ccncc2)c1 | 5% | 0% | 5% | 0% | 0% | 0% | 0% | 0% | 6% | 7% | 0% | 0% | 14% | 0% | 0% | 8% | 0% | 61% | 0% | 3%
O=C(NOCC1CC1)c1ccc(F)c(F)c1Nc1ccc(I)cc1Cl | 0% | 0% | 4% | 0% | 28% | 0% | 0% | 0% | 0% | 0% | 0% | 0% | 0% | 0% | 0% | 0% | 0% | 26% | 0% | 0%
Cc1ccc(NC(=O)c2ccnc(N3CCN(C)CC3)c2)cc1-c1ccc(C(=O)NCC2CC2)cc1 [GW775604] | 27% | 11% | 0% | 0% | 0% | 4% | 0% | 0% | 0% | 0% | 22% | 27% | 0% | 0% | 0% | 20% | 0% | 20% | 0% | 0%
Fc1ccc(-c2nn3c(OCC(F)(F)F)cccc3c2-c2ccncc2)cc1 [GW514784] | 0% | 0% | 12% | 0% | 35% | 0% | 1% | 0% | 15% | 72% | 0% | 11% | 44% | 11% | 44% | 2% | 8% | 0% | 0% | 2%
CC(C)(C)n1cnc2c(N)ncnc21 [SKF-97359] | 9% | 0% | 44% | 0% | 6% | 0% | 0% | 0% | 27% | 0% | 5% | 0% | 0% | 12% | 14% | 0% | 0% | 42% | 0% | 0%
Cc1cn2c(=O)cc(N3CCOCC3)nc2n1Cc1cccc(Cl)c1Cl [GSK2334006] | 14% | 0% | 0% | 0% | 37% | 27% | 32% | 9% | 8% | 0% | 0% | 10% | 0% | 10% | 0% | 0% | 14% | 0% | 4% | 14%
c1ccc(-c2cc(-c3c[nH]nc3-c3ccccn3)ccn2)cc1 [GW576604] | 0% | 0% | 0% | 0% | 10% | 0% | 3% | 0% | 6% | 18% | 0% | 17% | 23% | 19% | 3% | 0% | 0% | 2% | 0% | 0%
COc1cc2c(cc1OC[C@@H](O)CO)ncc1c3ccc(C#N)cc3[nH]c21 | 0% | 67% | 11% | 12% | 52% | 0% | 44% | 99% | 3% | 0% | 0% | 62% | 15% | 18% | 0% | 0% | 23% | 37% | 0% | 0%
CC(=O)Nc1ccc(COc2ccc(Nc3ccnc4cc(-c5ccccn5)ccc34)cc2)cc1.Cl [GW440148] | 0% | 30% | 22% | 0% | 13% | 8% | 3% | 16% | 13% | 27% | 2% | 20% | 37% | 3% | 0% | 0% | 8% | 6% | 0% | 10%
Cc1c(Cn2c(C)nn3c(=O)cc(N4CCOC(C)C4)nc23)cccc1C(F)(F)F (stereo not drawn) [GSK2344444] | 0% | 0% | 2% | 0% | 28% | 0% | 8% | 1% | 0% | 7% | 0% | 0% | 0% | 2% | 0% | 0% | 3% | 0% | 22% | 0%
O=C1NC(=O)C(N2CCc3ccccc32)=C1c1cccc(Cl)c1 [SB-408010] | 0% | 63% | 4% | 0% | 0% | 0% | 0% | 0% | 8% | 9% | 21% | 6% | 7% | 43% | 0% | 3% | 12% | 14% | 0% | 0%
Cc1nnc(-c2ccc(C)c(-c3ccc(C(=O)Nc4ccc(NS(C)(=O)=O)cc4)cc3)c2)o1 [GW702865] | 6% | 0% | 0% | 0% | 28% | 0% | 0% | 8% | 3% | 23% | 0% | 20% | 18% | 6% | 33% | 0% | 0% | 0% | 0% | 8%
NS(=O)(=O)c1cccc(-c2ccc3nccc(-c4cccc(S(N)(=O)=O)c4)c3c2)c1 [GW867253] | 11% | 0% | 5% | 0% | 32% | 10% | 0% | 2% | 0% | 0% | 0% | 41% | 19% | 20% | 8% | 0% | 0% | 29% | 0% | 7%
